PubChem BioAssay (NCATS)
Values without a mark were called inactive. Inconclusive results are not listed. Entries that show only a call come without a potency. Active and inactive are the calls of the source. Unless noted, calls follow the shape of the dose curve; as a rule, active = well fitted curve in the direction sought with a large enough effect; inconclusive = small, poorly fitted or top-dose-only effect, or another doubt; inactive = no such curve, though single readings can be large; an effect the other way counts as inactive or inconclusive.

Experiments:
[1] = Cell Viability - BJ (AID 421; calls by dose curve;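 also: potency is read from the fitted curve at half-maximal effect; cells exposed to compound for 40 hours at 37 °C before readout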); conditions: BJ fibroblast viability, qHTS
Outline: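 Cytotoxicity as drop in intracellular ATP (CellTiter-Glo, 20 min RT) after 40 hr compound exposure of BJ fibroblasts at 37 °C. Titrations scaled between DMSO and 100 uM tamoxifen, Hill-fitted for AC50.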

[2] = Cell Viability - Jurkat (AID 426;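 active = dose-dependent loss of cell ATP signal giving a full or clear fitted curve, ranked by lower potency value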; also: potency is read from the fitted curve at half-maximal effect); conditions: qHTS
Outline: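 Luminescent ATP read-out (CellTiter-Glo, 20 min at room temperature) after 40 hr compound exposure at 37 °C of Jurkat E6-1 cells, 5000/well. Decreased ATP taken as cytotoxicity; AC50 from standard Hill equation.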

[3] = Cell Viability - Hek293 (AID 427;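 active = compounds whose dose-response curve shows a full or clear partial loss of cell viability, called from curve shape rather than a numeric limit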;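 also: potency is read from the fitted curve at half-maximal effect; cells exposed to compound for 40 hours at 37 °C before reading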); conditions: qHTS
Outline: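 Luminescent ATP content (CellTiter-Glo, 20 min at room temperature) was measured after a 40 hr, 37 °C compound exposure of HEK293 cells. AC50 values came from Hill-equation fits of qHTS concentration-response data normalized to DMSO and 100 uM tamoxifen.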

[4] = Cell Viability - HepG2 (AID 433; calls by dose curve;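 also: potency is read from the fitted curve at half-maximal effect; potency for ATP loss meaning cytotoxicity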); conditions: qHTS
Outline: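 In this qHTS format, a 40 h, 37 °C compound incubation of HepG2 cells in complete medium precedes a 20 min CellTiter-Glo step at room temperature. Tamoxifen and doxorubicin serve as positive controls; Hill-equation fits yield AC50.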

[5] = Cell Viability - SK-N-SH (AID 435; calls by dose curve; also: potency is read from the fitted curve at half-maximal effect); conditions: SK-N-SH neuroblastoma cell viability qHTS
Outline: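 Human neuroblastoma line, 40 h exposure at 37 °C, ATP quantified via luciferase luminescence; DMSO and 100 uM tamoxifen define 0 and 100% inhibition for AC50 fitting.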

[6] = target: Mitogen-activated protein kinase 10 (Mus musculus) (UniProt Q61831); experiment: JNK3 AlphaScreen Assay (AID 530; active = well fitted curve in either direction with a large enough effect, not every such curve was filed as active;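 also: kinase came from lysate of stimulated human HepG2 cells; signal reports phosphorylation of biotinylated GST-cJun 1-79 at Ser73 with 10 µM ATP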); conditions: JNK3 lysate, c-Jun phosphorylation; series mostly up to 57.1 µM
Outline: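 HepG2 lysate (IL-1b/TNFa pre-activated) + biotin-GST-cJun 1-79 + anti-pSer73 cJun; cpd titration, 15 min RT; ATP 10 uM start; Tris pH 7.6, MgCl2, DTT, vanadate; beads in EDTA buffer; AlphaScreen.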

[7] = Cell Viability - N2a (AID 540); conditions: N2a mouse neuroblastoma cell viability; activity change, negative = cytotoxicity: at 92.2 µM (top of the series); also: nearly all actives have a fitted effect of over 45% in size
Outline: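 N2a mouse neuroblastoma, 1500 cells/well, 5 hr settle; compound 40 hr, 37 °C; CellTiter-Glo 20 min RT; luminescence; Hill-fit AC50.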

[8] = Cell Viability - NIH 3T3 (AID 541); conditions: NIH 3T3 cell viability, qHTS; activity change, negative = cytotoxicity: at 92.2 µM (top of the series); also: nearly all actives have a fitted effect of over 25% in size
Outline: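 qHTS format; 40 hr compound exposure, 37 °C; CellTiter-Glo luminescence (cellular ATP) read-out after 20 min at RT. Decrease in ATP = cytotoxicity; AC50 from standard Hill fit.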

[9] = Cell Viability - HUV-EC-C (AID 542); conditions: HUV-EC-C endothelial cell viability, qHTS; series mostly up to 92.2 µM; also: nearly all actives have a fitted effect of over 35% in size
Outline: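 Luminescent ATP read-out (CellTiter-Glo, 20 min room temperature) after 40 hr compound treatment of HUV-EC-C cells at 37 °C. Concentration-response data fitted with the standard Hill equation to give AC50; tamoxifen and doxorubicin served as positive controls.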

[10] = Cell Viability - H-4-II-E (AID 543); conditions: H-4-II-E rat hepatoma viability; series mostly up to 92.2 µM; also: nearly all actives have a fitted effect of over 35% in size
Outline: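 qHTS, rat hepatoma H-4-II-E, 1500 cells/well; 40 hr compound exposure, 37 °C; CellTiter-Glo ATP luminescence after 20 min RT; AC50 by standard Hill fit.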

[11] = Cell Viability - SH-SY5Y (AID 544); conditions: SH-SY5Y neuroblastoma cell viability; viability change, negative = cytotoxic: at 92.2 µM (top of the series); also: nearly all actives have a fitted effect of over 55% in size; also: potency is read from the fitted curve at half-maximal effect
Outline: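 SH-SY5Y, 1500 cells/well, 5 hr pre-incubation 37 °C; cpd 40 hr 37 °C; CellTiter-Glo 20 min RT; luminescence (ATP) read. qHTS concentration-response, Hill fit → AC50. Tamoxifen, doxorubicin as positive controls.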

[12] = Cell Viability - Renal Proximal Tubule (AID 545); conditions: renal proximal tubule cells viability, primary cells of rat origin; series mostly up to 91.7 µM; also: nearly all actives have a fitted effect of over 40% in size
Outline: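 In this qHTS format, normal rat kidney-derived proximal tubule cells in complete culture medium receive compound titrations, then sit 40 hours at 37 °C before luciferase-based ATP quantitation; potency is reported as AC50 from concentration-response curves.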

[13] = Cell Viability - Mesenchymal (AID 546); conditions: mesenchymal cells viability, qHTS; series mostly up to 91.7 µM;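 also: cells exposed to compound for 40 hours before reading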
Outline: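 Human renal mesenchymal cells (glomerulus-derived), 1000 cells/well, 5 hr 37 °C pre-incubation; compound 40 hr, 37 °C; CellTiter-Glo, 20 min RT; luminescence; AC50 via Hill equation.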

[14] = Cellular Toxicity (caspase-3) HepG2 (AID 654); conditions: HepG2 caspase-3 activation, luminescence; series mostly up to 92.2 µM;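 also: cells exposed to compound for 16 hours before reading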
Outline: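 Luminescent Caspase-Glo 3/7 readout after 16 hr compound exposure of human hepatocellular carcinoma HepG2 cells at 37 °C; qHTS concentration-response, normalized DMSO = 0%, 100 uM tamoxifen = 100%; AC50 by standard Hill equation.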

[15] = Cellular Toxicity (caspase-3) Jurkat (AID 655); conditions: Jurkat caspase-3 activation, luminescence; caspase-3 activation: at 92.2 µM (top of the series), DMSO = 0%, tamoxifen = 100%;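 also: cells exposed to compound for 16 h at 37 °C before reading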
Outline: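 qHTS in human Jurkat T-cell leukemia line: 16 hr compound treatment at 37 °C, caspase-3/7 activity measured by Caspase-Glo luminescence. AC50 derived from Hill equation.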

[16] = Cellular Toxicity (caspase-3) HUV-EC-C (AID 656); conditions: HUV-EC-C cells, caspase-3 activation (apoptosis), vehicle = 0, 100 µM tamoxifen = 100%; series mostly up to 92.2 µM;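 also: cells exposed to compound for 16 h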
Outline: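 Concentration-dependent caspase 3/7 induction was assessed in HUV-EC-C cells exposed for 16 hours. Data scaled between DMSO and tamoxifen (100 uM) controls.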

[17] = Cellular Toxicity (caspase-3) SHSY5Y (AID 657); conditions: SH-SY5Y caspase-3 activation, DMSO zero, 10 µM staurosporine = 100%; series mostly up to 91.7 µM;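 also: cells exposed to compound for 16 hours at 37 °C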
Outline: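 Readout: caspase-cleaved peptide-aminoluciferin substrate driving luciferase light in SH-SY5Y neuroblastoma cells after 16 h treatment. Response normalized to DMSO and 10 uM staurosporine controls.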

[18] = Cellular Toxicity (caspase-3) BJ (AID 658); conditions: BJ fibroblasts, luminescence, normalized: DMSO 0%, staurosporine 100%; series mostly up to 91.7 µM
Outline: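 qHTS, BJ fibroblasts, 1000 cells/well; 5 hr preincubation, 16 hr compound, 37 °C; Caspase-Glo 3/7 reagent, 1 hr RT; luminescence. DMSO = 0%, 10 uM staurosporine = 100%. Hill-equation AC50.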

[19] = Cellular Toxicity (caspase-3) MRC-5 (AID 659); conditions: MRC-5 cells, luminescence, normalized: DMSO 0%, 10 µM staurosporine 100%; series mostly up to 91.7 µM;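 also: cells exposed to compound for 16 h at 37 °C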
Outline: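 MRC-5 fibroblasts, 1500/well; 16 h cpd, 37 °C; Caspase-Glo 3/7, 1 h RT; lumi read. Norm: DMSO = 0%, 10 uM staurosporine = 100%. Hill-fit AC50 from qHTS conc-response.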

[20] = Cell Viability - MRC5 (AID 434; calls by dose curve;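 also: potency is read from the fitted curve at half-maximal effect; potency reflects cytotoxicity seen as loss of intracellular ATP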); conditions: MRC5 lung fibroblast viability, qHTS
Outline: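 ATP luminescence read-out (CellTiter-Glo, 20 min RT) after 40 hr, 37 °C compound exposure of 1500 MRC5 cells/well. Data normalized to DMSO (basal) and 100 uM tamoxifen (100% inhibition); AC50 from standard Hill equation.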

| Structure (SMILES) | Potency [1] [µM] | Potency [2] [µM] | Potency [3] [µM] | Potency [4] [µM] | Potency [5] [µM] | outcome [6] | activity change, negative = cytotoxicity [7] [%] | Potency [8] | Potency [9] | Potency [10] | Potency [11] | Potency [12] | Potency [13] | Potency [14] | caspase-3 activation [15] [%] | outcome [16] | outcome [17] | outcome [18] | outcome [19] | Potency [20] [µM] |
| --- | --- | --- | --- | --- | --- | --- | --- | --- | --- | --- | --- | --- | --- | --- | --- | --- | --- | --- | --- | --- |
| CC(C)(O)C(=O)O | > 92 | > 92 | > 92 | > 92 | > 92 | inactive | 4.75 | inactive | inactive | inactive | inactive | inactive | inactive | inactive | -0.979 | inactive | inactive | inactive | inactive |  |
| CC(C)CCOC(=O)/C=C/c1ccccc1 | > 92 | > 92 | > 92 | > 92 | > 92 | inactive | 1.5 | inactive | inactive | inactive | inactive | inactive | inactive | inactive | 0.824 | inactive | inactive | inactive | inactive |  |
| O=[N+]([O-])c1c(Cl)cc(Cl)cc1Cl | > 92 | > 92 | > 92 | > 92 | > 92 | inactive | 3.57 | inactive | inactive | inactive | inactive | inactive | inactive | inactive | 0.558 | inactive | inactive | inactive | inactive |  |
| CC(=O)c1ccc([N+](=O)[O-])cc1 | > 92 | > 92 | > 92 | > 92 | > 92 | inactive | 0.428 | inactive | inactive | inactive | inactive | inactive | inactive | inactive | 0.818 | inactive | inactive | inactive | inactive |  |
| O=C1CCC(=O)O1 | > 92 | > 92 | > 92 | > 92 |  | inactive | 2.23 | inactive | inactive | inactive | inactive |  | inactive |  | 1.09 | inactive | inactive | inactive | inactive | > 92 |
| Cc1ccc(S(=O)(=O)NC2CCCCC2)cc1 | > 92 | > 92 | > 92 | > 92 |  | inactive | -19.2 |  | inactive | inactive | inactive | inactive | inactive | inactive | 0.692 | inactive | inactive | inactive | inactive | > 92 |
| Oc1c(Cl)ccc(Cl)c1Cl | > 92 | > 92 | > 92 | > 92 | > 92 | inactive | -9.1 |  | inactive | inactive | inactive |  | inactive | inactive | 0.893 | inactive | inactive | inactive | inactive |  |
| CC(=O)c1cccc([N+](=O)[O-])c1 | > 92 | > 92 | > 92 | > 92 |  |  | 0.298 | inactive | inactive | inactive | inactive | inactive | inactive |  | -0.656 | inactive | inactive | inactive | inactive | > 92 |
| CCCC=O | > 92 | > 92 | > 92 | > 92 |  | inactive | -20.1 |  | inactive | inactive | inactive | inactive | inactive | inactive |  | inactive | inactive | inactive | inactive | > 92 |
| CC(=O)OCc1ccco1 | > 92 | > 92 | > 92 | > 92 | > 92 | inactive | -7.42 | inactive | inactive | inactive | 31.6 µM (active) |  | inactive | inactive | 13.6 | inactive | inactive | inactive | inactive |  |
| CSc1ccc(C=O)cc1 | > 92 | > 92 | > 92 | > 92 | > 92 | inactive | 0.565 | inactive | inactive | inactive | inactive | inactive | inactive | inactive | 1.05 | inactive | inactive | inactive | inactive |  |
| Nc1nc(-c2ccccc2)cs1 | > 92 | > 92 | > 92 | > 92 | > 92 | inactive | -4.72 | inactive | inactive | inactive |  | inactive | inactive | inactive | -3.96 | inactive | inactive | inactive | inactive |  |
